As a reminder, the AC50 is the midpoint of the concentration-response curve, whichever way the signal moves.

Results filed as inconclusive are left out. The source holds several records for some structures; these can differ, active in one and inactive in another. The source made the active and inactive calls. Rule for the calls: active = hit-call score of the fitted dose curve at least 0.9, where 1 is the maximum; inconclusive = response in the unintended direction; inactive = score below 0.9.

Our source for the AC50 and outcome values is PubChem BioAssay (EPA / NIEHS).

Chain of zebrafish Estrogen Receptor (ESR1), esr1 (gene 259252) (P57717 whole entry, looked up, the tested form may be a part): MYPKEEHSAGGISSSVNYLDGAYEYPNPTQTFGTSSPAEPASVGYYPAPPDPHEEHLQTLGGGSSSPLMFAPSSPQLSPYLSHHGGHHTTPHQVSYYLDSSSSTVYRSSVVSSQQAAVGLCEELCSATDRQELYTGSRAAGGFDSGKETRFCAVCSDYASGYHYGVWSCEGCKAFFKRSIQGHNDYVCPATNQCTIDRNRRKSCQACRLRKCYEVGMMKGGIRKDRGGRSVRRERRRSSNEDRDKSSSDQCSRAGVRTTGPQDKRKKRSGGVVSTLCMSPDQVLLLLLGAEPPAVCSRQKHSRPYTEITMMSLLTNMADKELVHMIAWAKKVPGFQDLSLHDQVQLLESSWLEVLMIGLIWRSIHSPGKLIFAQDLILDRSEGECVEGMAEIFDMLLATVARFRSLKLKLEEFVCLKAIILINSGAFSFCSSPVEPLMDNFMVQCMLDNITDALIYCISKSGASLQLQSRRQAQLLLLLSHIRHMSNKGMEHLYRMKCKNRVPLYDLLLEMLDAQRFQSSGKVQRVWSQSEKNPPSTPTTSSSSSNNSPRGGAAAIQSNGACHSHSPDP

The first experiment has as its target zebrafish Estrogen Receptor (ESR1), esr1 (gene 259252) (UniProt P57717). The experiment is described as follows: ATG_zfER1_XSP1: Attagene TRANS-FACTORIAL Multi-Species (XSP1) HepG2 Assay for zebrafish Estrogen Receptor (ESR1) (AID 2283772). In a few lines: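 HepG2 cells transiently transfected with a GAL4-UAS reporter and chimeric zebrafish ER-Gal4, dosed 24 h with 3 nM 6-alpha-fluorotestosterone present. Reporter mRNA measured by RT-PCR and capillary electrophoresis; gain of signal versus DMSO.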
With `CC/C(=C(/CC)c1ccc(O)cc1)c1ccc(O)cc1`, the AC50 is 0.00024 µM (active).

For the molecule `C[C@]12CC[C@@H]3c4ccc(O)cc4CC[C@H]3[C@@H]1CCC2=O`, the AC50 is 0.0145 µM (active).

For `Cc1c2ccccc2c(C)c2c1ccc1ccccc12`, the AC50 was 9.59 µM (active).

For the next experiment, the system named is zebrafish Estrogen Receptor (ESR2B), gene 317733. The experiment is described as follows: ATG_zfER2b_XSP1: Attagene TRANS-FACTORIAL Multi-Species (XSP1) HepG2 Assay for zebrafish Estrogen Receptor (ESR2B) (AID 2283773). In a few lines:
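Human hepatoma HepG2, transiently transfected with multi-reporter units; exogenous zebrafish ESR2B-Gal4 activity measured. Exposure 24 h alongside 3 nM 6-alpha-fluorotestosterone to partly stimulate AR.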
Consider `CC/C(=C(/CC)c1ccc(O)cc1)c1ccc(O)cc1`, for which the AC50 is 0.0671 nM (active).

Consider `C[C@]12CC[C@@H]3c4ccc(O)cc4CC[C@H]3[C@@H]1CCC2=O`, for which the half-maximal activity concentration (AC50) is 3.05 nM (active).

Turning to `Cc1c2ccccc2c(C)c2c1ccc1ccccc12`, the AC50 is 16900 nM (active).

As to `CC(C)(c1cc(Br)c(O)c(Br)c1)c1cc(Br)c(O)c(Br)c1`, the call was inactive.

The subject of another experiment is frog Estrogen Receptor (ESR2), gene 100174814. Put plainly: ATG_frER2_XSP1: Attagene TRANS-FACTORIAL Multi-Species (XSP1) HepG2 Assay for frog Estrogen Receptor (ESR2) (AID 2283774). The method, boiled down:
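Multiplexed TRANS-format reporter assay in human hepatoma HepG2: chimeric nuclear receptor-Gal4 activity reported as mRNA induction at 24 h, detected by fluorescent RT-PCR products on capillary electrophoresis and fitted upward from DMSO baseline.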
As for `CC/C(=C(/CC)c1ccc(O)cc1)c1ccc(O)cc1`, the AC50 was 7.8e-05 µM (active).

Turning to `C[C@]12CC[C@@H]3c4ccc(O)cc4CC[C@H]3[C@@H]1CCC2=O`, the AC50 was 0.00632 µM (active).

Regarding `Cc1c2ccccc2c(C)c2c1ccc1ccccc12`, the AC50 is 9 µM (active).

As to `CC(C)(c1cc(Br)c(O)c(Br)c1)c1cc(Br)c(O)c(Br)c1`, the AC50 is 11.8 µM (active).

System in a further experiment: not listed separately
The experiment is described as follows: ACEA_AR_agonist_AUC_viability: ACEA Biosciences xCELLigence Real-Time Cell Analysis on Androgen Receptor Agonism for Viability (AID 2283775).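 For AC50: viability read 80 hours after compound addition.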 The method, boiled down:
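Viability endpoint from xCELLigence impedance in 22Rv1 prostate cells at 80 h. Eight-point series, 100 uM maximum final.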
In the case of `CCCCCCCCCCCO`, the AC50 is 90.2 µM (active).

For `O=C(O)c1ccccc1-n1cc(C(=O)O)c(=O)c2cc(Nc3c(F)cc(F)cc3Cl)c(Cl)cc21`, the molecule was called inactive.

On to `OC12N=C(c3ccccc3)SC1Cc1cc(Cl)ccc12` (stereo not given), for which the AC50 was 83.3 µM (active).

Take `C[C@]12CC[C@@H]3c4ccc(O)cc4CC[C@H]3[C@@H]1CC[C@H]2O`: the AC50 was 90.7 µM (active).

As for `O=C(O)Cc1cc(I)c(Oc2ccc(O)c(I)c2)c(I)c1`, the AC50 is 22 µM (active).

As to `CCCCCc1ccc(N)cc1`, the AC50 is 50 µM (active).

For `CC/C(=C(/CC)c1ccc(O)cc1)c1ccc(O)cc1`, the half-maximal activity concentration (AC50) is 21.3 µM (active).

As for `Cc1oc2c(NC(=O)c3c(Cl)cccc3Cl)cccc2c1C(C)(C)O`, the AC50 is 22.8 µM (active).

For `Clc1ccccc1C(c1ccccc1)(c1ccccc1)n1ccnc1`, the half-maximal activity concentration (AC50) is 16.9 µM (active).

Regarding `COc1ccc2cc(S(=O)(=O)N[C@H](CC(=O)N[C@H](Cc3ccc(CN4[C@H](C)CCC[C@@H]4C)cc3)C(=O)N(C)C(C)C)c3ccc4c(c3)OCO4)ccc2c1`, the AC50 was 9.68 µM (active).

Take `CN(C[C@@H](CC[N+]12CCC(C3CCCCC3)(CC1)CC2)c1ccc(Cl)c(Cl)c1)C(=O)c1cc(C(F)(F)F)cc(C(F)(F)F)c1`: the half-maximal activity concentration (AC50) is 5.81 µM (active).

Turning to `O=c1c(-c2ccc(O)cc2)coc2cc(O)cc(O)c12`, the AC50 was 62.9 µM (active).

For `Cc1cccc2ccccc12`, the molecule was classed as inactive.

As for `CCCCCCCCCCCCO`, the molecule was called inactive.

With `O=C1CCC(C2CCCCC2)CC1`, the AC50 is 50 µM (active).

Turning to `c1ccc(C[n+]2cccc3ccccc32)cc1`, the AC50 was 50 µM (active).

Consider `CCCOC(=O)c1cc(O)c(O)c(O)c1`, for which the AC50 was 50 µM (active).

In the case of `C[C@]12CC[C@@H]3c4ccc(O)cc4CC[C@H]3[C@@H]1CCC2=O`, the molecule was classed as inactive.

Turning to `NCc1cccc(C2CCN(C(=O)c3ccc(C#Cc4ccccc4F)o3)CC2)c1`, the half-maximal activity concentration (AC50) is 21.2 µM (active).

In the case of `Cc1c2ccccc2c(C)c2c1ccc1ccccc12`, the AC50 was 50 µM (active).

On to `O=C1c2ccccc2C(=O)N1CCc1noc(-c2ccc(CN3CCCCCC3)s2)n1`, for which the AC50 was 13.2 µM (active).

As for `CC(=O)N1CCN(c2ccc(OC[C@H]3CO[C@](Cn4ccnc4)(c4ccc(Cl)cc4Cl)O3)cc2)CC1`, the AC50 was 29.2 µM (active).

For the molecule `O=C1O[C@H]([C@@H](O)CO)C(O)=C1O`, the result was inactive.

With `CCCCOC(=O)CC(CC(=O)OCCCC)(OC(C)=O)C(=O)OCCCC`, the outcome was inactive.

Regarding `CN(C)c1ccc(C(=C2C=CC(=[N+](C)C)C=C2)c2ccc(N(C)C)cc2)cc1`, the AC50 is 0.281 µM (active).

For `CCCCCCCCOC(=O)c1cc(O)c(O)c(O)c1`, the AC50 was 35.3 µM (active).

For the molecule `CN1C(=O)N(c2ccccc2Br)Cc2cnc(Nc3ccc4c(c3)OCC(CO)O4)nc21` (stereo not given), the AC50 was 20.5 µM (active).

As for `COc1cc(C(=O)NC2CCN(C)CC2)ccc1Nc1ncc2c(n1)N(C1CCCC1)CC(F)(F)C(=O)N2C`, the AC50 is 0.00301 µM (active).

As to `Oc1ccccc1`, the outcome was inactive.

On to `CC(C)(C)c1cc(/C=C2\SC(N)=NC2=O)cc(C(C)(C)C)c1O`, for which the AC50 is 13.5 µM (active).

Turning to `CC(C)(C)c1csc(-c2cc3cc(OCc4ccccc4CC(=O)O)ccc3o2)n1`, the AC50 was 21.1 µM (active).

On to `CC(C)(c1cc(Br)c(O)c(Br)c1)c1cc(Br)c(O)c(Br)c1`, for which the concentration at half-maximal activity (AC50) was 25 µM (active).

Turning to `CCOC(=O)O[C@H](C)OC(=O)c1ccc2c(c1)cc(C(=O)NC1CCN(C(C)C)CC1)n2Cc1cc(-c2ccc(Cl)s2)on1`, the AC50 is 10.3 µM (active).

`Cc1ccc2oc(CN(Cc3ccccc3)C(=O)Nc3c(F)cc(F)cc3F)c(-c3ccc(Cl)cc3)c2c1`: the AC50 was 9.77 µM (active).

Take `O=C(Nc1ccc(Cl)cc1)Nc1ccc(Cl)c(Cl)c1`: the AC50 was 6.35 µM (active).

Regarding `CC1=CC(=O)/C(=C(/C)O)C(=O)O1`, the result was inactive.

System in the next experiment: not listed separately
Put plainly: ACEA_AR_antagonist_AUC_viability: ACEA Biosciences xCELLigence Real-Time Cell Analysis on Androgen Receptor Antagonism for Viability (AID 2283776).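 Note: 22Rv1 human prostate cancer cells growing on impedance electrode plates; area under impedance growth curve at 80 h after dosing as viability; hits lower the growth signal relative to DMSO meaning cytotoxicity.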 The method, boiled down:
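Impedance read-out (RT-CES): area under growth curve at 80 h post-dose, loss of signal scored vs DMSO baseline. 22Rv1 cells; 8-pt 1:4 series, top 100 uM final, ≤0.5% DMSO; biological duplicate.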
For the molecule `CCN(Cc1cccc(S(=O)(=O)O)c1)c1ccc(C(=C2C=CC(=[N+](CC)Cc3cccc(S(=O)(=O)O)c3)C=C2)c2ccccc2S(=O)(=O)[O-])cc1`, the molecule was called inactive.

On to `CCCCCCCCCCCO`, for which the AC50 is 85 µM (active).

In the case of `O=C(O)c1ccccc1-n1cc(C(=O)O)c(=O)c2cc(Nc3c(F)cc(F)cc3Cl)c(Cl)cc21`, the molecule was called inactive.

With `OC12N=C(c3ccccc3)SC1Cc1cc(Cl)ccc12` (stereo not given), the AC50 is 76.2 µM (active).

As for `C[C@]12CC[C@@H]3c4ccc(O)cc4CC[C@H]3[C@@H]1CC[C@H]2O`, the AC50 is 84.1 µM (active).

Take `O=C(O)Cc1cc(I)c(Oc2ccc(O)c(I)c2)c(I)c1`: the AC50 was 20.3 µM (active).

For the molecule `CCCCCc1ccc(N)cc1`, the molecule was classed as inactive.

Regarding `CC/C(=C(/CC)c1ccc(O)cc1)c1ccc(O)cc1`, the AC50 was 18 µM (active).

Regarding `Cc1oc2c(NC(=O)c3c(Cl)cccc3Cl)cccc2c1C(C)(C)O`, the AC50 is 20.3 µM (active).

For the molecule `Clc1ccccc1C(c1ccccc1)(c1ccccc1)n1ccnc1`, the AC50 was 14.7 µM (active).

Consider `COc1ccc2cc(S(=O)(=O)N[C@H](CC(=O)N[C@H](Cc3ccc(CN4[C@H](C)CCC[C@@H]4C)cc3)C(=O)N(C)C(C)C)c3ccc4c(c3)OCO4)ccc2c1`, for which the AC50 was 9.32 µM (active).

For the molecule `CN(C[C@@H](CC[N+]12CCC(C3CCCCC3)(CC1)CC2)c1ccc(Cl)c(Cl)c1)C(=O)c1cc(C(F)(F)F)cc(C(F)(F)F)c1`, the AC50 is 5.8 µM (active).

In the case of `O=c1c(-c2ccc(O)cc2)coc2cc(O)cc(O)c12`, the AC50 is 28.8 µM (active).

`Cc1cccc2ccccc12`: the result was inactive.

As to `CCCCCCCCCCCCO`, the outcome was inactive.

On to `O=C1CCC(C2CCCCC2)CC1`, for which the half-maximal activity concentration (AC50) was 74.1 µM (active).

For the molecule `c1ccc(C[n+]2cccc3ccccc32)cc1`, the AC50 is 82.3 µM (active).

In the case of `CCCOC(=O)c1cc(O)c(O)c(O)c1`, the AC50 is 31.4 µM (active).

As for `C[C@]12CC[C@@H]3c4ccc(O)cc4CC[C@H]3[C@@H]1CCC2=O`, the AC50 was 71.6 µM (active) and the molecule was called inactive.

For the molecule `NCc1cccc(C2CCN(C(=O)c3ccc(C#Cc4ccccc4F)o3)CC2)c1`, the AC50 was 22.1 µM (active).

For `Cc1c2ccccc2c(C)c2c1ccc1ccccc12`, the concentration at half-maximal activity (AC50) is 41.1 µM (active).

For `O=C1c2ccccc2C(=O)N1CCc1noc(-c2ccc(CN3CCCCCC3)s2)n1`, the AC50 is 6.41 µM (active).

In the case of `CC(=O)N1CCN(c2ccc(OC[C@H]3CO[C@](Cn4ccnc4)(c4ccc(Cl)cc4Cl)O3)cc2)CC1`, the AC50 was 32.4 µM (active).

Regarding `O=C1O[C@H]([C@@H](O)CO)C(O)=C1O`, the outcome was inactive.

In the case of `CCCCOC(=O)CC(CC(=O)OCCCC)(OC(C)=O)C(=O)OCCCC`, the result was inactive.

With `CN(C)c1ccc(C(=C2C=CC(=[N+](C)C)C=C2)c2ccc(N(C)C)cc2)cc1`, the AC50 is 0.161 µM (active).

As to `CCCCCCCCOC(=O)c1cc(O)c(O)c(O)c1`, the AC50 is 13.5 µM (active).

With `CN1C(=O)N(c2ccccc2Br)Cc2cnc(Nc3ccc4c(c3)OCC(CO)O4)nc21` (stereo not given), the AC50 was 12.7 µM (active).

Take `COc1cc(C(=O)NC2CCN(C)CC2)ccc1Nc1ncc2c(n1)N(C1CCCC1)CC(F)(F)C(=O)N2C`: the AC50 is 0.00297 µM (active).

`Oc1ccccc1`: the result was inactive.

As to `CC(C)(C)c1cc(/C=C2\SC(N)=NC2=O)cc(C(C)(C)C)c1O`, the AC50 was 15.2 µM (active).

Take `CC(C)(C)c1csc(-c2cc3cc(OCc4ccccc4CC(=O)O)ccc3o2)n1`: the AC50 is 23.7 µM (active).

Consider `CC(C)(c1cc(Br)c(O)c(Br)c1)c1cc(Br)c(O)c(Br)c1`, for which the AC50 was 24.3 µM (active).

Turning to `CCOC(=O)O[C@H](C)OC(=O)c1ccc2c(c1)cc(C(=O)NC1CCN(C(C)C)CC1)n2Cc1cc(-c2ccc(Cl)s2)on1`, the AC50 was 4.55 µM (active).

For `Cc1ccc2oc(CN(Cc3ccccc3)C(=O)Nc3c(F)cc(F)cc3F)c(-c3ccc(Cl)cc3)c2c1`, the AC50 was 14.1 µM (active).

For `O=C(Nc1ccc(Cl)cc1)Nc1ccc(Cl)c(Cl)c1`, the AC50 was 5.85 µM (active).

For the molecule `CC1=CC(=O)/C(=C(/C)O)C(=O)O1`, the result was inactive.
